Results from PubChem BioAssay AID1347165 (National Center for Advancing Translational Sciences (NCATS), 2019).
In all, about 220,000 compounds went through this assay and about 5,700 (2.6%) were called active. About 18% were inconclusive and are not listed. The call rests on the fitted dose curve; in most records, active means well fitted inhibition curve with a large enough effect; inconclusive means small, poorly fitted or top-dose-only effect; inactive means no such curve, though single readings can be large or run the other way. The list comes from a sample in which actives are over-represented; it also holds similar structures and randomly drawn compounds. Entries that show only a call come without a potency.

These compounds were tested against Lysine-specific demethylase 5B (Homo sapiens) (UniProt Q9UGL1) (assay: Primary screen for KDM5B Histone Demethylases FDH-coupled qHTS). Conditions: FDH-coupled NADH fluorescence (FDH is formaldehyde dehydrogenase); series mostly up to 57.7 µM.
Chain of Lysine-specific demethylase 5B (Homo sapiens) (Q9UGL1 whole entry, looked up): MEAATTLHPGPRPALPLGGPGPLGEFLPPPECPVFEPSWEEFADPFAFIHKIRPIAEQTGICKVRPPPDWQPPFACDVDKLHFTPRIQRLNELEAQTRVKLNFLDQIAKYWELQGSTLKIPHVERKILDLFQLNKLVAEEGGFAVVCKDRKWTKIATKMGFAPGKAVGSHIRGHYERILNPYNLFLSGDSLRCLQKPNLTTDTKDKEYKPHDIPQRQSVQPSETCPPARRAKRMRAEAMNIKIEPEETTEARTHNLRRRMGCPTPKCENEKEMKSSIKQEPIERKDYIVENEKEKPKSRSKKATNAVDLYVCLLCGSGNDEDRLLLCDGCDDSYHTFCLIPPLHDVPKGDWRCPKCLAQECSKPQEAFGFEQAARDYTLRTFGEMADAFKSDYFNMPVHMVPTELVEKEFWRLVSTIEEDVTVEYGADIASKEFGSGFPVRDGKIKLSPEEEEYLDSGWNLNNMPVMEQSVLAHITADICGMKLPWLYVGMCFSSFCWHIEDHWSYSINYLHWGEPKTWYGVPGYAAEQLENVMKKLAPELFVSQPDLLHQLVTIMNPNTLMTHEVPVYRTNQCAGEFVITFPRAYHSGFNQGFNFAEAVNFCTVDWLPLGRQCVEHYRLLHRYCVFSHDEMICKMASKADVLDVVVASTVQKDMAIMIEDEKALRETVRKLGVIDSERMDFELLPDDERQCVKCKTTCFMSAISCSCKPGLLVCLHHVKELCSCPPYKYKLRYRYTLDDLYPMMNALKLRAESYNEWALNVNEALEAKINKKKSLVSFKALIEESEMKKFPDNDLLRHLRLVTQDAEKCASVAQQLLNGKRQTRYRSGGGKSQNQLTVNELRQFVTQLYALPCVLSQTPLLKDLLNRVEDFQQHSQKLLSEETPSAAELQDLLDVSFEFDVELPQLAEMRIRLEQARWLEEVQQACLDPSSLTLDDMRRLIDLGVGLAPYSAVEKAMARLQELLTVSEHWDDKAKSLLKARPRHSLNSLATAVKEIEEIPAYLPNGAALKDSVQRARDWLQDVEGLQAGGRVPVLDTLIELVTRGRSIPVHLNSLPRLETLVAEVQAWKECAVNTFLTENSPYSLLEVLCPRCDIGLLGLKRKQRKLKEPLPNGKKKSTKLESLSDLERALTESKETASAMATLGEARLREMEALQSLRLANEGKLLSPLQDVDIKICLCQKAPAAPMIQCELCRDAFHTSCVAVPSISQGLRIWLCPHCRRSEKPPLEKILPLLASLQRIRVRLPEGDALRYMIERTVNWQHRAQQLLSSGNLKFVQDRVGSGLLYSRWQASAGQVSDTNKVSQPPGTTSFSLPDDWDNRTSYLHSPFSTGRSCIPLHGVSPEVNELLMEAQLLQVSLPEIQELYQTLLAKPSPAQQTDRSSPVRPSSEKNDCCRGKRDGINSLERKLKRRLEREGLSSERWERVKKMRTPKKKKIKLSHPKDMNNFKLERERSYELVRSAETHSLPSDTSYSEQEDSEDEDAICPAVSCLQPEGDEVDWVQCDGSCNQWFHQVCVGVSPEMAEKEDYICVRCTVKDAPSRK
From the text: Assay Submitter (PI): Qin Yan, Ph.D. (Yale University) and Xiaodong Cheng, Ph.D. (MD Anderson) This project was funded as part of the NCI NEXT Program and Chemical Biology Consortium (CBC) The histone demethylases, KDM5A and KDM5B catalyze the demethylation of lysine 4 on histone H3 (H3K4me3/2). They are overexpressed in a variety of cancers and have been implicated in cancer cell growth, metastasis, drug resistance, and tumor growth. KDM5A is amplified and overexpressed in breast and gastric cancer; and is translocated in leukemia. While KDM5B is highly expressed in human mammary tumors and breast cancer cell lines, but not in normal adult breast tissue. Moreover, knockdown of KDM5B leads to upregulation of tumor suppressor genes, including BRCA1. The goal of this project is to employ qHTS to identify selective small molecule inhibitors of KDM5A/B demethylase activity to better understand the role of KDM5 in cancer and to develop novel therapies. We employed an FDH-coupled assay previously reported by Sakurai et al. to monitor in vitro KDM5 demethylase activity. Compounds showing dose response inhibition are re-acquired, validated, and tested for non-specific interference with the formaldehyde dehydrogenase (FDH) counterscreen. True inhibitors are validated using an AlphaLisa secondary screen, which employs an H3K4(me2-1)-specific antibody to monitor demethylation of a biotin-tagged H3K4(me3) peptide substrate. Inhibitors are profiled against KDM4A and KDM6A AlphaLisa counterscreens to determine level of demethylase specificity; and against the TruHits counterscreen to eliminate non-specific inhibitory activity on the AlphaLISA detection method. Selective inhibitors identified from the primary and secondary screening are tested in cells using immunofluorescence to monitor global H3K4 tri-methylation as a measure of KDM5A/B inhibition. Early Translation Branch (ETB) National Center for Advancing Translational Sciences (NCATS), Rockville, MD National Institute of Health (NIH), Bethesda, Maryland [1] Sakurai, M et al. A miniaturized screen for inhibitors of Jumonji histone demethylases. Mol Biosyst. 2010 Feb;6(2):357-64. doi: 10.1039/b912993f. Epub 2009 Oct 8.
Materials: 1536-well Black, solid bottom, medium binding assay plate is purchased from Greiner Bio-one. The enzymes (KDM5B) and substrate (H3K4me3/2) are provided by the principal investigators. The buffer for this assay is composed of 50mM HEPES at pH 7.5 with 0.01% Tween-20. FDH coupled Demethylase qHTS protocol: Three microliter enzyme mix (buffer + 200nM KDM5BDeltaAP final concentration) is dispensed into the assay plate using the BioRAPTR Flying Reagent Dispenser (FRD; […]). Compound (at various final concentration) and control solution is pin transferred to the assay plate using the Kalypsys 1536-pin tool apparatus. The assay plate is incubated for 10 min at room temperature followed by addition of 1uL substrate mix (buffer + 100uM ascorbic acid, 50uM ferrous ammonium sulfate, 12.5uM H3K4Me3, 25uM a-ketoglutarate, 0.25 mM NAD+, 0.25 U/mL formaldehyde dehydrogenase using the FRD yielding a total reaction volume of 4 uL. Initial fluorescence (Read1) is detected using the PerkinElmer ViewLux plate reader equipped with 340 nm excitation and 450 nm emission filters. The final fluorescence (Read2) signal is obtained after 30 min of room temperature incubation. Delta RFU is calculated (Read2 - Read1) and is used to generated dose response curves.
Further: nearly all actives have a fitted effect of over 70% in size.
Potency means the concentration at half of the fitted maximal effect.

SMILES | Potency
O=C(COc1ccccc1)N1C[C@@H]2C[C@H](C1)c1c(-c3ccccc3F)ccc(=O)n1C2 | inactive
O=C(Nc1ccc2n(c1=O)C[C@H]1C[C@@H]2CN(C(=O)c2ccccn2)C1)c1ccc(F)cc1 | inactive
CCCS(=O)(=O)N1C[C@@H]2C[C@H](C1)c1ccc(-c3ccccc3C)c(=O)n1C2 | 39.8 µM (active)
Cc1ccccc1-c1ccc2n(c1=O)C[C@H]1C[C@@H]2CN(C(=O)CSCC(=O)O)C1 | 39.8 µM (active)
CCCS(=O)(=O)NC[C@H]1C[C@@H]2CCN1C[C@@H]2c1cc(-c2ccccc2)nc(C)n1 | inactive
Cc1ccc(NC(=O)N(Cc2ccc3c(c2)OCO3)C2CCN(Cc3ccccc3)CC2)cc1F | inactive
COc1ccccc1-c1cc([C@H]2CN3CC[C@H]2C[C@@H]3CNC(=O)c2ccco2)nc(C)n1 | 31.6 µM (active)
Cc1ccc(C(=O)N2[C@H]3CC[C@@H]2c2cnc(-c4ccccc4)nc2C3)c(C)c1 | inactive
Cn1nc(-c2cccs2)cc1[C@H]1CN2CC[C@H]1C[C@@H]2CNC(=O)Nc1ccccc1 | inactive
c1ccc(CCN2CCC3(CC2)OCCO3)cc1 | inactive
Cc1ccc(CN2CCC3(CCNCC3)C2)c(O)c1 | inactive
COc1ccc(-c2cc([C@H]3CN4CC[C@H]3C[C@@H]4CNC(=O)C3CCCCC3)n(C)n2)cc1 | inactive
COc1ccc(C(=O)NC[C@H]2C[C@@H]3CCN2C[C@@H]3c2cc(-c3ccccc3)nn2C)cc1 | inactive
Cc1nc(-c2ccc(N(C)C)cc2)cc([C@H]2CN3CC[C@H]2C[C@@H]3CNC(=O)C2CCC2)n1 | 39.8 µM (active)
COc1cc2c(cc1Oc1cccc(N(C)C)c1)NC(=O)C21CCN(Cc2ccccn2)CC1 | inactive
COC1CN(c2ccc(C)cc2)C12CCNCC2 (stereo not given) | inactive
COc1ccccc1-c1cc([C@H]2CN3CC[C@H]2C[C@@H]3CNC(C)=O)n(C)n1 | inactive
COc1ccc(-c2cc([C@H]3CN4CC[C@H]3C[C@@H]4COC(=O)NC(C)C)nc(C)n2)cc1 | 28.2 µM (active)

SMILES | Potency
COc1ccccc1-c1cc([C@H]2CN3CC[C@H]2C[C@@H]3CNC(=O)c2ccco2)n(C)n1 | inactive
CC(=O)Nc1ccc(-c2ccc3n(c2=O)C[C@H]2C[C@@H]3CN(C3CCN(C)CC3)C2)cc1 | 39.8 µM (active)
O=C(Nc1ccc(Cl)cc1)N1C[C@@H]2C[C@H](C1)c1c(-c3ccccc3F)ccc(=O)n1C2 | inactive
CC1(C)NN1CCCCN1NC1(C)C (stereo not given) | inactive
O=C(c1ccncc1)N1C[C@@H]2C[C@H](C1)c1ccc(C3CCCCC3)c(=O)n1C2 | inactive
Cc1nc(-c2ccc(C(F)(F)F)cc2)cc([C@H]2CN3CC[C@H]2C[C@@H]3CNC(=O)c2ccco2)n1 | inactive
O=C(NC1CCCCC1)N1C[C@@H]2C[C@H](C1)c1c(-c3ccccc3F)ccc(=O)n1C2 | inactive
COc1ccc(/C=C\[N+](=O)[O-])c(OC)c1 | inactive
Cc1nc(-c2ccccc2)cc([C@H]2CN3CC[C@H]2C[C@@H]3CNC2CCOCC2)n1 | inactive
Cc1ccc(C(=O)NC[C@H]2C[C@@H]3CCN2C[C@@H]3c2cc(-c3ccco3)nc(C)n2)cc1 | 39.8 µM (active)
CC(C)(C)NC(=O)NC(=O)CCl | inactive
O=C(Nc1ccccc1)N1C[C@@H]2C[C@H](C1)c1c(-c3ccc(Cl)cc3)ccc(=O)n1C2 | inactive
CN(C)C(=O)Oc1ccc2c(=O)c(-c3ccc(Br)cc3)c(C(F)(F)F)oc2c1 | inactive
COc1ccc(-c2cc([C@H]3CN4CC[C@H]3C[C@@H]4CNC(=O)C3CC3)n(C)n2)cc1OC | inactive
CCOC(=O)c1c(C)n(Cc2ccccc2Cl)c2ccc(O)cc12 | inactive
Cc1nc(C)c(C(=O)N2[C@H]3CC[C@@H]2c2cnc(-c4ccccc4)nc2C3)s1 | inactive
C=C[C@H]1CN2CC[C@H]1C[C@@H]2CNCc1ccc(C(F)(F)F)cc1 | inactive
